A selection: hits, their analogues and other compounds. The true share with any hit is near 5.9%.
HSF-1 act: increases HSF-1 driven luciferase reporter signal; NIH3T3-HGL HSF-1 luciferase reporter, MG132, 8 h; 100% = twice DMSO control signal; 300,000 tested, 1.7% active; AID 504408; activation, % at 9 µM;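 active = mean replicate activation of at least 50% with a set share of replicates each reaching 50%; inconclusive = only one of those two conditions met; inactive = mean below 50% and too few replicates reaching it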
HSF1 inh: HSF1 inhibition | activity change, negative = inhibition, % at 7.5 µM (by protocol) | NIH3T3-HGL HSE-luciferase, MG132-induced, luminescence 8 h; hits give low values | 300,000 tested, 0.77% active | AID 2098;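 active = more than half of replicate wells show activity change below -50%, luminescence cut by over half; inconclusive = some wells, but at most half, below -50%; inactive = no replicate well below -50%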;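 also: luciferase reports HSF-1 transcriptional activity via heat shock element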
NR0B1 inh: inhibits human nuclear receptor DAX1 | P51843 | HEK293 Gal4-DAX1 luciferase reporter, luminescence | inhibition, % at 6.75 µM | 340,000 tested, 0.99% active;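 active = inhibition above the mean over all tested compounds plus 3 SD, cut at about 4.2% in these data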;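 also: inhibition shows as a rise in luminescence from relieved DAX1 repression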
Target sequence (P51843 207-470 limits assumed): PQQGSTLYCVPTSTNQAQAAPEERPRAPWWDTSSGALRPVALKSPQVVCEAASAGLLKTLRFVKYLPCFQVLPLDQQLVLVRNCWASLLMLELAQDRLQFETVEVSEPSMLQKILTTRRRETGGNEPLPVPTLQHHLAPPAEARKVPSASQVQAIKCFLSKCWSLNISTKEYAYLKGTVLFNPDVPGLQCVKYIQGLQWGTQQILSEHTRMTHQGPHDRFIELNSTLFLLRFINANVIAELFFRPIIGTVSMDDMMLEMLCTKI
FXN GAA850 act: activators of GAA850 frataxin (FXN) promoter | HEK293 lucGAA850 FXN promoter luciferase reporter, 24 h; percent of 10 µM SAHA response | AID 540364 | activation, % at 6 µM | 360,000 tested, 0.56% active;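 active = activation above the average of all compounds screened plus 3 SD, cutoff fixed separately per campaign, cut at about 7.5% in these data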
AHR act: activators of human aryl hydrocarbon receptor; P35869; AHR-responsive luciferase reporter cells, luminescence; activation, % at 5 µM; 320,000 tested, 2.5% active; AID 2796; in the data active = activation above about 47%
HSP90 inh: blocks HSP90-mediated luciferase refolding in reticulocyte lysate | AID 1789 | 290,000 tested, 0.91% active | Rabbit reticulocyte lysate, luciferase refolding luminescence, 3 h | inhibition, % at 5.6 µM;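 active = inhibition above the screen-wide mean plus 3 SD, computed separately per campaign, cut at about 16% in these data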;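 also: inhibitors lower the luminescence because luciferase stays unfolded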
Each line names hits and unclear results; the compound was inactive in the other large screens.

COc1cc(C)ccc1OCc1cc(C(=O)NC(C)Cn2cncn2)no1 (stereo unspecified)	none
CCCc1c(C(=O)Nc2cc(C)on2)cnn1-c1ccccc1	none
CC(C)(C)c1ccc(C(=O)NCC(=O)N2CCCCCC2)cc1	none
Cc1cccc(-c2nc3ccccc3c(=O)[nH]2)c1	AHR act 68
COc1cc(-c2cc3nc(NC4CCCCC4)ccn3n2)cc(OC)c1OC	none (no result: HSF-1 act, HSF1 inh, NR0B1 inh, AHR act, HSP90 inh)
CC(Cc1ccccc1)C(=O)Nc1ccccc1 (stereo unspecified)	HSF1 inh -65
COc1ccc(C2Nc3ccccc3C(=O)N2Cc2ccco2)cc1COc1ccc(NC(C)=O)cc1 (stereo unspecified)	HSF-1 act 58
O=C1CNC(=S)N1CCc1ccc(O)c(O)c1	none (no result: NR0B1 inh)
Cc1noc(/C=C/N(C)C)c1S(=O)(=O)N1CCC(C(=O)NC(C)(C)C)CC1	none
C/C(=N\NC(=O)C1(C)CC1(Br)Br)c1cccc(NC(=O)c2ccc(C)o2)c1 (stereo unspecified)	none
Cc1ccc(NC(=O)COC(=O)CSC(=S)N2CCOCC2)cc1	none
COc1cc(-c2nc3ccc4ccccc4c3c3c2CCC3)ccc1O	AHR act 72
O=C(CNC1CCCCC1)Nc1ccc([N+](=O)[O-])cc1C(=O)Nc1ccccc1F	AHR act 47.5
O=C(N/C=C/n1cnc2cc(C(F)(F)F)ccc21)c1ccccc1F	none
CC(C)Oc1ccc(CN=C(N)N=C(N)N)cc1Cl	HSF-1 act 55
CCOC(=O)C(=CNc1cc(C)ccc1-n1cccc1)C(=O)OCC	none
CN(CC(=O)Nc1ccc(N2CCOCC2)cc1)CC(=O)Nc1ccc(N2CCOCC2)cc1	AHR act 52
C/C(=N\O)C1CCCCC1	HSF1 inh -57.5 (no result: NR0B1 inh, FXN GAA850 act)
O=C(Oc1ccc(-c2cnc3ccccc3n2)cc1)c1cc([N+](=O)[O-])ccc1Cl	HSF-1 act 80.2
Cc1ccc(S(=O)(=O)N(Cc2c(F)cccc2Cl)C(=O)N2CCN(C)CC2)cc1	none (no result: HSP90 inh)
O=C(/C=C/c1ccc(Br)o1)Nc1nccs1	HSF-1 act 83.4
CN(C)c1ccc(-c2nnc(-c3ccccc3F)o2)cc1	AHR act 63
COc1ccc(-c2nc(SCC(=O)Nc3nccs3)c(-c3ccc(Cl)cc3)[nH]2)cc1	AHR act 72.0
O=[N+]([O-])c1ccc(C=NN2CCCCCC2)cc1	NR0B1 inh 5.6 (no result: HSF-1 act, HSF1 inh, AHR act, HSP90 inh)
CCOC(=O)c1c(N2C(=O)C=CC2=O)sc(C)c1C	HSF-1 act 55
CCCc1cc2c(=O)c(-c3ccc4c(c3)OCCO4)coc2cc1OC(=O)c1ccco1	HSF-1 act 64
COc1ccc(OCC(=O)Nc2cc(-c3nn(C)c(=O)c4ccccc34)ccc2OC)cc1	none
Cc1cccc(NC(=O)c2c(O)c3ccccc3[nH]c2=O)c1	none
O=C(COC(=O)c1ccc2ccccc2n1)Nc1ccccc1F	none (no result: HSF-1 act, HSF1 inh, HSP90 inh)
CC(C)CC(NC(N)=O)C(=O)OCC(=O)Nc1ccc(OC(F)F)cc1 (stereo unspecified)	none
COc1ccc(C(=O)NCC(C)NC(=O)c2ccc(OC)c(Br)c2)cc1Br (stereo unspecified)	none (no result: NR0B1 inh, HSP90 inh)
Cn1c(=O)c2c(nc(Sc3ncnn3CC(=O)N3CCOCC3)n2C)n(C)c1=O	HSF1 inh -88
Cn1c(NCCN2CCCC2)nc2cc(-c3ccccc3)sc2c1=O	none (no result: HSF-1 act, HSF1 inh, NR0B1 inh, AHR act, HSP90 inh)
O=C(Nc1ccccc1[N+](=O)[O-])c1cccc(N2C(=O)CCC2=O)c1	HSF-1 act 54.4
O=C(CCC(=O)c1cccs1)NCc1cccnc1	none
COc1ccc(NC(=O)C2C3C=CC(C3)C2C(=O)NCc2ccco2)c(OC)c1 (stereo unspecified)	NR0B1 inh 5.9 (no result: HSF-1 act, HSF1 inh)
COc1cc(/C=N/NC(=O)CC2(C)OCCCO2)ccc1OCc1ccc(Cl)cc1Cl	HSF-1 act 67.9
CC1(C)CC2CC(C)(CN2C(=O)c2ccc([N+](=O)[O-])cc2[N+](=O)[O-])C1 (stereo unspecified)	NR0B1 inh 6.7
CCOc1ccc(N(C(C)=O)C2C=CS(=O)(=O)C2)cc1 (stereo unspecified)	NR0B1 inh 5.3
COc1cc(C(=O)Nc2cc(C(F)(F)F)ccc2Cl)cc(OC)c1OC	none
CCN1CCN(C(=O)/C=C/c2ccc(C)o2)CC1	none
Cc1ccc(NC(=O)NC(=O)CN2CCC(C(N)=O)CC2)c(C)c1	none (no result: HSF-1 act, HSF1 inh, HSP90 inh)
S=C(NCc1ccccc1)Nc1ccc(Oc2ccccc2)cc1	AHR act 74
O=C(Cn1ccc(=O)[nH]c1=O)c1ccc([N+](=O)[O-])o1	none (no result: HSF-1 act, HSF1 inh, AHR act, HSP90 inh)
Cc1ccc(COc2ccc(/C=N/O)cc2)cc1	NR0B1 inh 5.5
O=C(Nc1ccccn1)C(c1ccccc1)c1ccccc1	none (no result: HSF-1 act, HSF1 inh, AHR act, HSP90 inh)
Nc1nonc1C(=Nc1ccc(Br)cc1)NO	AHR act 66
COc1ccc(-c2cc(N)n(S(=O)(=O)Cc3ccccc3)n2)c(OC)c1	AHR act 62
O=C(Nc1cc(C(F)(F)F)ccc1Cl)c1ccc(NC(=O)C(F)(F)F)cc1	AHR act 75.1
CCCCOc1ccc(NC(=O)c2cc(F)c(F)cc2Cl)cc1	none
COc1ccc(Cn2c(O)c(C=Nc3ccc(O)cc3)c3ccccc3c2=O)cc1	none
COc1cccc(/C=N/Nc2nnc(C)n2N)c1O	HSF-1 act 68
COc1ccc(-c2nnc(SCC(=O)N3CCN(c4ccccc4)CC3)o2)cc1OC	NR0B1 inh 6.2
Cc1ccccc1CN(C)C[C@@H]1OCc2cnnn2CCCC(=O)N([C@H](C)CO)C[C@H]1C	none (no result: HSF-1 act, HSF1 inh, AHR act, HSP90 inh)
Cc1sc2ncnc(N/N=C/c3ccccc3O)c2c1C	none
Fc1ccc(CN2CCN(c3ncnc4scc(-c5ccccc5)c34)CC2)cc1	HSF-1 act 84
O=S(=O)(Nc1ccc(-c2cn3ccccc3n2)cc1)c1ccccc1	NR0B1 inh 4.3
Cc1nn(C)cc1/C=N/NC(=O)c1ccco1	NR0B1 inh 4.9
O=c1[nH]c(-c2cccnc2)nc2ccccc12	none
Cc1noc(C)c1S(=O)(=O)N(CC(=O)NC(C)c1ccccc1)c1ccc(C(C)C)cc1 (stereo unspecified)	none
CC1(C(=O)Nc2ccc3c(c2)OCCO3)CC1(Cl)Cl (stereo unspecified)	none
CCc1ccc(-c2nc(CS(=O)CC(=O)NCc3cccnc3)c(C)o2)cc1 (stereo unspecified)	HSF1 inh -74
CCOc1cc(N2CCOCC2)c(OCC)cc1NC(=O)c1[nH]c(C)c(C(C)=O)c1C	none (no result: HSF-1 act, HSF1 inh, HSP90 inh)
CC1(C)CCc2c([nH]c3ccccc3c2=O)O1	NR0B1 inh 5.5
C[C@@H]1CN([C@H](C)CO)S(=O)(=O)c2ccc(C#Cc3cccc(F)c3)cc2O[C@@H]1CN(C)C(=O)CN1CCOCC1	none (no result: HSF-1 act, HSF1 inh, AHR act, HSP90 inh)
Oc1ccc(C=Nc2ccccc2-c2nc3ccccc3[nH]2)c(O)c1	AHR act 95
